From PubChem BioAssay
Rows were chosen to be rich in hits. Some 2.3% of all compounds tested hit in one or more screens of this group.
CHRM1 PAM = positive allosteric modulators of human M1 muscarinic receptor. P11229. CHO-K1 hM1, Fluo-8 calcium fluorescence, ACh EC20; 0% = ACh EC20, 100% = maximal ACh. activation, % at 3 µM. actives 0.088% (n = 360,000). AID 588819; in the data active = activation above about 19%, passing the limit was not always enough
Target sequence (P11229 whole entry, looked up): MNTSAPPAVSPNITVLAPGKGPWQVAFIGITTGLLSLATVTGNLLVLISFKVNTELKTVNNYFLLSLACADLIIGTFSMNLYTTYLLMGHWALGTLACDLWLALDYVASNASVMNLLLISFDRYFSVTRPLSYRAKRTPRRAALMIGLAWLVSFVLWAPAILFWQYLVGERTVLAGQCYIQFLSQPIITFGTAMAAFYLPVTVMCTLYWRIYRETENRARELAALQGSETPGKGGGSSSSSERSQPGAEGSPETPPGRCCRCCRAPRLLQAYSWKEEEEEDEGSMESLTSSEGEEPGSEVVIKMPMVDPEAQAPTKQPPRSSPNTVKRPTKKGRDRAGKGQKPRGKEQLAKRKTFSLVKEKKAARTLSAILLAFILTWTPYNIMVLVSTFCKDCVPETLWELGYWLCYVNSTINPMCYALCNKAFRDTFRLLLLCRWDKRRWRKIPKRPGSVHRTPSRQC
CHO-K1 Ca antag = counter-screen for M1 antagonists: effect in parental CHO-K1 cells; ATP-induced calcium, Fluo-8 fluorescence; inhibition, % at 3 µM; actives 0.6% (n = 360,000); AID 602250;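 active = inhibition above a per-plate cutoff, the plate's mean sample inhibition plus 3 SD, cut at about 24% in these data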
CHO-K1 Ca ag = nonselective activator or artifact in parental CHO-K1 cells; actives 0.48% (n = 360,000); AID 602248; activation, % at 3 µM; Fluo-8 calcium fluorescence; scaled to maximal ATP response, vehicle zero; in the data active = activation above about 15%;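 note: untransfected CHO-K1 host cells lacking M1 receptor as counterscreen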
M1 PAM parental = counter-screen for M1 PAMs: effect in parental CHO-K1 cells. activation, % at 3 µM. actives 0.02% (n = 360,000). AID 602247. ATP EC20, Fluo-8 calcium fluorescence; 0% at ATP EC20, 100% at ATP max;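 active = activation above the run cutoff, the mean activation of all test compounds plus 3 SD, cut at about 40% in these data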;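 note: peak over basal fluorescence ratio in a 140 s read after ATP addition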
M1 ag = agonists of human M1 muscarinic receptor; P11229; CHO-K1 hM1, Fluo-8 calcium fluorescence, agonist mode; 0% DMSO, 100% acetylcholine EC100; activation, % at 3 µM; actives 0.33% (n = 360,000); AID 588814;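 active = activation above the run's mean compound activation plus 3 SD, cut at about 16% in these data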;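 note: peak over basal fluorescence ratio within a 140 s kinetic read after compound addition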
M1 antag = blocks human M1 muscarinic receptor; P11229; CHO-K1 hM1, Fluo-8 calcium fluorescence, ACh EC80 antagonist; inhibition, % at 3 µM; actives 1.3% (n = 360,000); AID 588852;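 active = percent inhibition above its own plate's cutoff, namely the mean of that plate's compound wells plus 3 SD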;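 note: peak over basal fluorescence ratio during 140 s after agonist addition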
A number is an active result; - = inactive; . = not tested or not shown.

SMILES	CHRM1 PAM	CHO-K1 Ca antag	CHO-K1 Ca ag	M1 PAM parental	M1 ag	M1 antag
O=[N+]([O-])c1ccc(CN2CCCCCC2)cc1	-	-	-	-	-	-
CCn1c(=O)c(C(=O)NNC(=O)c2ccccc2Cl)c(O)c2ccccc21	-	-	35	-	18	-
COc1ccc(-c2c[n+]3c(n2-c2ccccc2)SCC3)cc1	-	-	-	-	-	62
CCN(CC)S(=O)(=O)c1cccc(C(=O)NCC(c2ccccc2)N(C)C)c1 (stereo not drawn)	-	-	-	-	-	55.0
CCCCCCCCCCCCCCCC[N+](C)(C)CCl	-	-	-	-	-	43
O=C1C2CC=CCC2C(=O)N1c1ccc(NCCc2ccccc2)c([N+](=O)[O-])c1 (stereo not drawn)	-	-	-	-	-	-
CC(=O)Nc1ccc(NC(=O)C(C)OC(=O)CCC2CCCC2)cc1 (stereo not drawn)	-	24	-	-	-	-
CCCOc1cc(N(CC)CC)ccc1/C=C(/C#N)c1nc2ccc(C)cc2[nH]1	-	35	17	-	-	39
CC(C)(C)C(=O)c1c(N)[nH]c(C(=O)c2ccccc2)c1-c1ccc(C(F)(F)F)cc1	.	-	-	-	.	.
Cn1c(=O)c2c(ncn2CC(=O)N/N=C/c2ccc(Br)s2)n(C)c1=O	-	-	-	-	-	-
CCc1nc2ccc(C(=O)N(C)CCCN(C)C)cn2c1N(C)Cc1cc2ccccc2s1	-	-	-	-	-	38
CCc1nn(CC(=O)NCCCN(C)C2CCCCC2)c(=O)c2cc3occc3n12	-	-	-	-	-	-
CCN(C[C@H]1N[C@@](Cc2ccccc2)(C(=O)OC)[C@H]2C(=O)N(Cc3ccccc3)C(=O)[C@@H]12)C(=O)Nc1ccc(C(F)(F)F)cc1	-	31.2	-	-	-	-
COc1ccc(S(=O)(=O)N(C)C[C@H]2Oc3c(NC(=O)NC(C)C)cccc3C(=O)N([C@H](C)CO)C[C@@H]2C)cc1	-	-	-	-	-	-
CC1(C)Cc2c(sc3nc[nH]c(=O)c23)CO1	-	26	-	-	-	-
CN1CCN(c2ccc(NC(=S)NC(=O)c3cccc4c(Cl)cccc34)cc2)CC1	-	-	-	-	-	37.2
Cc1ccc2[nH]c3c(=O)n(CC(=O)N4CCN(C)CC4)ncc3c2c1	-	-	-	-	-	-
CCOC(=O)C1CCCN(C(=O)Nc2c(-c3ccccc3)noc2C)C1 (stereo not drawn)	-	-	-	-	31	-
COc1cccc(-c2cnc(NCc3cc(Cl)ccc3O)n2C)c1	-	-	-	-	-	32
COc1ccc(/C=C/CN2CCN(CC(C)C)C(CCO)C2)cc1 (stereo not drawn)	-	-	-	-	-	28
CCCOc1ccc(/C=N/NC(=O)c2ccc3c(c2)OCO3)c(OCCC)c1	32.5	-	-	-	-	-
COc1ccc(N2CC(C(=O)Nc3nnc(SCC(=O)N4CCOCC4)s3)CC2=O)cc1 (stereo not drawn)	-	-	-	-	-	-
O=c1c2ccccc2nc(COc2ccccc2)n1/N=C/c1cn[nH]c1-c1ccccc1	-	-	-	-	-	28
O=C(c1ccoc1)N1CCCC(Nc2ccc(F)c(F)c2)C1 (stereo not drawn)	-	-	-	-	-	-
COc1ccc(CNC(=O)C(c2ccc(C)o2)N(Cc2cccs2)C(=O)Cc2cccs2)cc1 (stereo not drawn)	-	-	-	-	-	40.3
SMILES	CHRM1 PAM	CHO-K1 Ca antag	CHO-K1 Ca ag	M1 PAM parental	M1 ag	M1 antag
CCSc1nsc(NC(=O)Nc2ccc(F)cc2F)n1	-	-	-	-	-	-
Cc1cc(C(=O)CCC(=O)NCc2ccccc2F)c(C)s1	-	-	-	-	-	-
CCN1C(=O)S/C(=C/c2c(OCc3ccc(C(=O)O)cc3)ccc3ccccc23)C1=O	-	-	-	-	29.1	-
O=C(c1ccccc1)c1ccc2nc(-c3ccc(NC(=O)c4ccccc4Br)cc3)[nH]c2c1	-	-	-	-	-	-
CCCN1C2CCCC1CC(NC(=O)c1ccccc1)C2 (stereo not drawn)	-	-	-	-	-	42
CC(C)(C)OC(=O)C[C@@H]1C/C=C\C[C@@H](CC(=O)N(CCO)Cc2ccccc2)C(=O)N[C@@H](c2ccccc2)COC1=O	-	-	-	-	-	-
